This passage reports growth results from PubChem BioAssay (NCI).

The panel holds about 83,000 compounds, 20% with a hit somewhere; the sample as a whole holds those more often.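 How to read the values: 0–100, growth inhibition (40 = 60% inhibited); 0, no net growth; -100 to 0, cell death (-40 = 40% of starting cells died; -100 = all dead).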 The source made the active and inactive calls. The calls were made as follows: active = growth percent below 10; inactive = the rest.

The experiment deals with MOLT-4 leukemia. Nature of the experiment: NCI-60 one-dose screen, 48 h (100 = growth as untreated, 0 = no growth, -100 = all killed). As to conditions: 10 µM unless noted.
`CCCCCCCCCCCCCCCCOc1ccccc1NC(=O)CC(C)=O`: the growth is 84.8% (inactive).

In the case of `Cc1cc(Cc2ccccc2)c(O)c(Cc2ccccc2)c1`, the growth was 64.6% (inactive).

Turning to `Nc1cc(N)ncn1`, the growth is 93.5% (inactive).

`CC(C)(C)NCCC(O)c1cc(C(F)(F)F)nc2c(C(F)(F)F)cccc12` (stereo not drawn): the growth was 89.6% (inactive).

Take `O=Cc1c(O)c2ccccc2[nH]c1=O`: the growth is 104% (inactive).

In the case of `CN=S(=O)(OCCCCCOS(=O)(=NC)c1ccc(C)cc1)c1ccc(C)cc1` (stereo not drawn), the growth is 78.6% (inactive).

For the compound `O=c1cc(Cl)nc2ccccn12`, the growth is 106% (inactive).

Consider `CCOP(=O)(NC(c1ccccc1)c1ccccc1)OCC`, for which the growth is 106% (inactive).

As for `Cc1ccc2nc(N)nnc2c1`, the growth is 100% (inactive).

For `Cc1ccc(S(N)(=O)=O)cc1Cl`, the growth was 96.6% (inactive).

Consider `Nc1cc2ccccc2c(O)c1O`, for which the growth was -6.45% (active).

In the case of `CC(C)N1CC(=O)N2CSCC2C1=O` (stereo not drawn), the growth was 111% (inactive).

With `CCOC(=N)CC(=O)Nc1cccc(C)c1Cl`, the growth was 108% (inactive).

With `Cc1cc2c(C(C)C)c(O)c(O)c(C=Nc3ccccc3[N+](=O)[O-])c2c(O)c1-c1c(C)cc2c(C(C)C)c(O)c(O)c(C=Nc3ccccc3[N+](=O)[O-])c2c1O`, the growth was 26.2% (inactive).

As to `Cc1cc(C(=O)NN)c(C#N)c(=O)[nH]1`, the growth is 111% (inactive).

As for `COC1OC(CO)C(OC)C(O)C1O` (stereo not drawn), the growth was 98.6% (inactive).

Take `CCOC(=O)/C(O)=C(\C=N\C(=S)Nc1ccc(Cl)c(Cl)c1)C(=O)OCC`: the growth was 76.5% (inactive).

As for `O=C(c1ccccc1)c1ccc(-c2ccc(O)cc2)cc1`, the growth was 120% (inactive).
